Laboratory results: PubChem BioAssay AID686978 (National Center for Advancing Translational Sciences (NCATS), 2013)
The campaign covered roughly 420,000 compounds. About 64,000 (15%) were called active. About 27% were inconclusive and are not listed. Calls come from the whole dose curve; as a rule, active = well fitted inhibition curve with a large enough effect; inconclusive = small, poorly fitted or top-dose-only effect; inactive = flat fitted curve, though single readings scatter. Not all results are given here.

Experiment: qHTS for Inhibitors of human tyrosyl-DNA phosphodiesterase 1 (TDP1): qHTS in cells in absence of CPT; note: nearly all actives have a fitted effect of over 55% in size
Conditions: DT40 Tdp1-/- hTDP1 cells, no CPT, ATP luminescence, 48 h; activity change, negative = growth inhibition: at 46.2 µM (top of the series)
Method in brief: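 Growth of hTDP1-complemented DT40 Tdp1-knockout cells is measured by ATP luminescence after at least 48 hr compound exposure at 37 °C, with DMSO substituting for the 20 nM CPT used in the parallel screen.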
% is set by controls: 0 for no effect and ±100 for the full control effect; potency is the fitted concentration of half-maximal effect.

| Compound | activity change, negative = growth inhibition | Potency |
| --- | --- | --- |
| CCOc1ccccc1Nc1ccc(C(=O)O)cc1[N+](=O)[O-] | 8.42% (inactive) | – |
| Cc1cc(C)c(NC(=O)CSc2nc3ccncc3[nH]2)c(C)c1 | -13.4% (inactive) | – |
| CN(NC(=O)C1CC(=O)N(c2ccccc2)C1)C1=NS(=O)(=O)c2ccccc21 (centres undefined) | 9.53% (inactive) | – |
| CC(C)(C)c1ccc(C(=O)NCC(c2ccco2)S(=O)(=O)c2ccc(F)cc2)cc1 (centres undefined) | – | 20.6 µM (active) |
| COc1ccc(-c2cc(NC(C)=O)c3ncc(-c4cc(OC)c(OC)c(OC)c4)n3c2)cn1 | – | 2.91 µM (active) |
| COC(=O)c1ccc(N2CCOCC2)c(NC(=O)c2ccc(Br)o2)c1 | 2.37% (inactive) | – |
| O=C(Nc1cccc(Cl)c1)c1cc([N+](=O)[O-])ccc1N1CCN(CCO)CC1 | -10.6% (inactive) | – |
| COc1cccc(NC(=O)N(C)C[C@@H]2Oc3ncc(Br)cc3C(=O)N([C@@H](C)CO)C[C@H]2C)c1 | -25.5% (inactive) | – |
| C=C1CCN([C@H](C(=O)NCc2cc(OC)c(OC)c(OC)c2)C(C)C)S(=O)(=O)c2ccccc21 | -3.89% (inactive) | – |
| COc1ccc(N=C2C=CC(=O)O2)cc1 | – | 4.61 µM (active) |
| COc1cccc(-c2cccc(NC(=O)C3CCN(C4CCC4)CC3)c2)c1 | 3.26% (inactive) | – |
| O=C(COC(=O)c1ncc(Cl)c(Cl)c1Cl)NC1CCS(=O)(=O)C1 (centres undefined) | 0.826% (inactive) | – |
| O=C(Cn1[nH]c(=O)c2ccccc2c1=O)Nc1cccc(-c2nnc3n2CCCCC3)c1 | -11.3% (inactive) | – |
| Cc1c(Nc2cc(N3CCCC(C)C3)c3nonc3c2[N+](=O)[O-])c(=O)n(-c2ccccc2)n1C (centres undefined) | 10.8% (inactive) | – |
| CC(=O)Nc1cccc(C(=O)OCC(=O)c2ccc3c(c2)OCO3)c1 | -25.7% (inactive) | – |
| COc1ccc(N2CCN(C(=O)c3ccccc3NC(=O)C3=C(C)OCCS3)CC2)cc1 | -29.7% (inactive) | – |
| CCc1noc(C)c1C(=O)N1CCN(S(=O)(=O)c2cccc(C(F)(F)F)c2)CC1 | -1.34% (inactive) | – |
| COc1ccc(-c2ccc(CCC(=O)O)n2-c2ccc(O)cc2)cc1 | -9.04% (inactive) | – |
| CC(C)NC(=O)Nc1cccc2c1O[C@@H](CN(C)S(=O)(=O)c1ccc(F)cc1)[C@@H](C)CN([C@H](C)CO)C2=O | -21.8% (inactive) | – |
| COCc1[nH]nc2c1C(C1C=CCCC1)C(C#N)=C(N)O2 (centres undefined) | – | 20.6 µM (active) |
| C[C@H](NC(=O)CC[C@H]1O[C@@H](n2ccc(=O)[nH]c2=O)[C@H](O)[C@@H]1O)c1cccc2ccccc12 | 0.78% (inactive) | – |
| COC(=O)c1cccc(NC(=O)CSc2nc(C)cc(=O)[nH]2)c1 | 1.31% (inactive) | – |
| CC1CCN(C(=O)Cn2cc(C(=O)c3ccco3)c3ccccc32)CC1 | -5.83% (inactive) | – |

| Compound | activity change, negative = growth inhibition | Potency |
| --- | --- | --- |
| COc1ccc2c(c1)CC[C@@H]1[C@@H]2CC[C@]2(C)C(=O)CC[C@@H]12 | -21.2% (inactive) | – |
| Nc1nonc1-n1nnc(C(=O)N/N=C/C2CCCCC2)c1-c1ccccc1 | 6.3% (inactive) | – |
| COc1cc(/C=N/NC(=O)Cc2ccccc2)cc(OC)c1OC | -8.58% (inactive) | – |
| Cc1cnc(NC(=O)CSc2nnc(C)s2)s1 | 7.27% (inactive) | – |
| CS(=O)(=O)Nc1cccc(-c2cncnc2Nc2ccccc2)c1 | -2.18% (inactive) | – |
| Cc1cc(NC(=O)COc2ccc([N+](=O)[O-])cc2)no1 | -27.2% (inactive) | – |
| Cc1cccc(NC(=O)c2nc(S(=O)(=O)Cc3ccccc3)ncc2Cl)c1 | – | 2.06 µM (active) |
| Cc1[nH]c2ccccc2c1C(=O)CN1CCCC(C)C1 (centres undefined) | -28.9% (inactive) | – |
| Cc1cccc(OCC(=O)Nc2ccccc2F)c1 | -15% (inactive) | – |
| COc1ccc2c(c1)C(c1cccs1)=NNC(c1cccnc1)=N2 | -18% (inactive) | – |
| Cc1ccc(O/C=C2\OC(=O)c3ccccc32)cc1 | 4.91% (inactive) | – |
| O=C(Cn1nc(CNc2ccc(Cl)cc2)[n+]2c1CCCCC2)c1ccc(Cl)cc1 | – | 23.1 µM (active) |
| N=C1C(c2nc3ccccc3[nH]2)=C(O)CN1NC(=O)c1c[nH]c2ccccc12 | -18.9% (inactive) | – |
| CCC(C)(C)NC(=O)C1c2ccccc2Oc2ccccc21 | -10.4% (inactive) | – |
| Cc1noc(C)c1NC(=O)Nc1ccc2c(c1)C(=O)N([C@H](C)CO)C[C@H](C)[C@@H](CN(C)C(=O)Nc1ccccc1)O2 | -1.47% (inactive) | – |
| CCOC(=O)c1c(NC(=O)CSc2cn(CCNC(=O)c3cccc(C(F)(F)F)c3)c3ccccc23)sc2c1CCC2 | -3.22% (inactive) | – |
| O=C(NC1CC(=O)N(c2ccc(Cl)cc2)C1)C1CCCC1 (centres undefined) | -17.6% (inactive) | – |
| CN(C)S(=O)(=O)c1cccc(NC(=O)COC(=O)c2cc(=O)[nH]c(=O)[nH]2)c1 | -3.13% (inactive) | – |
| CCC(=O)N1c2ccc(S(=O)(=O)CCC(=O)N3CCN(c4ccccc4)CC3)cc2CC1C (centres undefined) | -26.5% (inactive) | – |
| CCOc1ccc(C(=O)Nc2ccncc2)cc1 | – | 18.4 µM (active) |
| COc1ccc2[nH]c3c(=O)n(Cc4ccco4)cnc3c2c1 | -29.2% (inactive) | – |
| Cc1ccc(C(=O)NCCc2nnc(SCC(=O)Nc3cccc(C(=O)O)c3)n2C)cc1 | 14.4% (inactive) | – |
| O=C(CSc1nnc(-c2cccs2)n1-c1ccccc1)NCc1ccco1 | -11.9% (inactive) | – |

| Compound | activity change, negative = growth inhibition | Potency |
| --- | --- | --- |
| CCCn1nc(C(=O)OCc2nc(N)nc(Nc3ccccc3C)n2)c2ccccc2c1=O | -16% (inactive) | – |
| CN1CCN(Cc2c(O)ccc3c2oc(=O)c2ccccc23)CC1 | – | 11.6 µM (active) |
| COc1ccccc1C1C(C(N)=O)=C(C)Nc2nc(CCCO)nn21 (centres undefined) | -29.3% (inactive) | – |
| Cc1ccc(CCN2CC(C(=O)NCCc3ccccc3)CC2=O)cc1 (centres undefined) | -19.1% (inactive) | – |
| CN(C)c1ccc(NC(=O)c2ccncc2)c2ccccc12 | -1.64% (inactive) | – |
| CC(C)Cc1cc(C(=O)NCCc2ccccc2)no1 | – | inactive |
| O=C(COc1ccccc1F)NNC(=O)c1ccc(N2CCCCC2)c([N+](=O)[O-])c1 | -82% (inactive) | – |
| Cc1cc(C)c(C)c(S(=O)(=O)N[C@@H](C)C(=O)OC(C)C(=O)NC(N)=O)c1C (some centres undefined) | 4.64% (inactive) | – |
| CCN1C(=NCCc2cccnc2)N[C@@H](c2ccccc2)[C@H](C(=O)OC)[C@H]1C | -24.1% (inactive) | – |
| COc1ccc(CCNC(=O)Cn2c(=O)n(-c3ccccc3)c(=O)c3c(C)c(C)sc32)cc1OC | -19.5% (inactive) | – |
| CCCCN(C=O)c1c(CC)nc2c(OCc3ccccc3C(=O)OC)cccn12 | – | 20.6 µM (active) |
| O=C1c2ccccc2C(c2nc3ccccc3[nH]2)N1c1ccccc1 (centres undefined) | 8.04% (inactive) | – |
| CC(C)c1ccc(NC(=O)NC2CCCCC2)cc1 | – | 20.6 µM (active) |
| CC(=O)c1nc2ccccc2n1Cc1ccccc1 | -0.649% (inactive) | – |
| O=C(Nc1cccnc1)c1cc([N+](=O)[O-])ccc1Cl | -29.7% (inactive) | – |
| Cn1c(SCC(=O)C(C)(C)C)nnc1-c1ccccn1 | 27.4% (inactive) | – |
| CC(C)OCCCNC(=O)CN1C(=O)/C(=C/c2ccccc2F)Oc2ccccc21 | – | 10.3 µM (active) |
| Cc1ccc(-c2nc(C#N)c(NCCCn3ccnc3)o2)cc1 | -27.6% (inactive) | – |
| CCC(C)Nc1oc(-c2ccc(COc3ccc(Cl)cc3)o2)nc1C#N (centres undefined) | – | 23.1 µM (active) |
| Cc1ccc(OCC(=O)NC(C)c2ccccc2)c([N+](=O)[O-])n1 (centres undefined) | -5.01% (inactive) | – |
| COc1ccc(NC(=O)[C@H](NC(=O)[C@@H]2Cc3ccccc3CN2)c2ccccc2)cc1 | 8.27% (inactive) | – |
| COc1cc(CN2CCCC(C(=O)c3ccc(SC)cc3)C2)cc(Cl)c1O (centres undefined) | – | 14.6 µM (active) |
| O=C(O)CSCC(=O)Nc1ccc(C(F)(F)F)cc1 | 13.2% (inactive) | – |
